Compounds with a hit are over-represented: about 10% of the library has one in this group of screens.
Lamin A splicing = changes lamin A minigene splicing in HeLa cells | Potency, µM (top dose mostly 46.1 µM), for inactives: at the highest dose ratio change, negative = inhibition, usual class: inhibitors | HeLa LMNA splicing GFP/RFP minigene ratio, 48 h | hit rate 0.01% among 200,000 | AID 1487; active means well fitted inhibition curve with a large enough effect in the signal ratio, with a control signal flat, not every such curve was filed as active; inconclusive means small, poorly fitted or top-dose-only effect, or effect the other way, or a change in a side signal; the % refers to the signal ratio; further: potency means the concentration at half of the fitted maximal effect
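S3 HeLa stable clones carrying a lamin A-EGFP splicing minigene plus DsRed2 were seeded at 600 cells/well in Opti-MEM with 2% FBS, pin-dosed and incubated 48 h at 37°C. Acumen cytometry (488 nm) gave the GFP/RFP total-intensity ratio.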
HPGD block = HPGD (human) dehydrogenase inhibition. P15428. purified HPGD, NADH fluorescence kinetic, PGE2 substrate. Potency, µM, for inactives: top-dose activity change, negative = inhibition, usual class: inhibitors. hit rate 4.3% among 150,000. AID 894; further: potency means the concentration at half of the fitted maximal effect
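20 nM HPGD preincubated 15 min at room temperature with compound in 50 mM Tris-HCl pH 8, 0.01% Tween 20. Started with 1 mM NAD+ and 30 uM prostaglandin E2; NADH fluorescence (360/450 nm) read 5 times over 30-s intervals, last minus first.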
ALDH1A1 inh = inhibitors of human aldehyde dehydrogenase 1A1. P00352. Purified ALDH1A1, NADH fluorescence, propionaldehyde substrate. Potency, µM (top dose mostly 75.3 µM), without a hit: at the highest dose activity, negative = inhibition, hits mostly inhibitors. hit rate 7.3% among 220,000. AID 1030;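 further: potency means the concentration at half of the fitted maximal effect; plate controls were no enzyme wells and a reference inhibitor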
Target sequence (P00352 whole entry, looked up): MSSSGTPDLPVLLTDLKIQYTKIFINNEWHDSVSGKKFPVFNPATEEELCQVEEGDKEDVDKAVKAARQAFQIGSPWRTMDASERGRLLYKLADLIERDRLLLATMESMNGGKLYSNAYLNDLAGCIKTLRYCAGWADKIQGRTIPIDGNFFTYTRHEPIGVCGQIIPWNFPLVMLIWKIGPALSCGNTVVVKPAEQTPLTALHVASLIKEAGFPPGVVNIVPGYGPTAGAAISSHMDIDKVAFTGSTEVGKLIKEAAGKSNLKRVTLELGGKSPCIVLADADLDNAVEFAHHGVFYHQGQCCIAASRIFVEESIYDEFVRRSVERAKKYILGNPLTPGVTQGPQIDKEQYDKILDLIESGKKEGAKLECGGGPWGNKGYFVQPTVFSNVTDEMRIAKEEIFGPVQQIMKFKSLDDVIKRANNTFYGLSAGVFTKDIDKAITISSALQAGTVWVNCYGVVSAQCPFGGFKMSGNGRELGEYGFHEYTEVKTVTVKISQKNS
ALOX12 inhib = 12-hLO (ALOX12) enzyme inhibition; P18054; purified 12-hLO, xylenol orange hydroperoxide absorbance; Potency, µM (highest dose often 57.1 µM), inactives show at the highest dose activity change, negative = inhibition, hits mostly inhibitors; hit rate 0.12% among 150,000; active means well fitted inhibition curve with a large enough effect; inconclusive means small, poorly fitted or top-dose-only effect; further: potency means the concentration at half of the fitted maximal effect; nearly all actives have a fitted effect of over 55% in size
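Lipoxygenase turnover measured by absorbance at 573 and 405 nm after Fe-XO development. Human 12hLO 150 nM, arachidonate 40 uM, pH 7.0 Hepes buffer with detergent; 15 min compound preincubation, 30 min reaction.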
PNC assembly inh = perinucleolar compartment assembly inhibition; PC3M PTB-GFP, PNC prevalence imaging, 16 h; stronger effect = lower value; hit rate 3.1% among 140,000; activity change (PNC), negative = inhibition, % at 10 µM;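 active means readout at or below -70, meaning at least 70% loss of cells showing the perinucleolar compartment, a nuclear body marking cancer cells; inconclusive means readout between -30 and a set limit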;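 further: plate controls were DMSO wells for no effect and camptothecin positive control wells for full effect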
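PC3M cells stably expressing PTB-GFP, 750–1000 cells/well, treated 16 h at 37 °C with compound (23 nl of library stock), in duplicate. After paraformaldehyde fixation and Hoechst stain, imaged at 20x; PNC prevalence scored by image analysis.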
Numbers without * were called inactive; ? = inconclusive; nt = no result shown; ! = not active in a repeat; [ ] = remark or other dose. Unless noted, the call rests on the fitted dose curve; in most records, active means well fitted inhibition curve with a large enough effect (not every such curve was filed as active); inconclusive means small, poorly fitted or top-dose-only effect, or another doubt; inactive means no such curve, though single readings can be large or run the other way. Unless noted, on the % scale 0 is the no-effect control and ±100 the full control effect.

SMILES	Lamin A splicing	HPGD block	ALDH1A1 inh	ALOX12 inhib	PNC assembly inh
CCCn1c(C)nc2c(NCCO)nc(C)nc21	nt	-4%	1%	-5%	nt
O=C(NCc1ccc2c(c1)OCO2)c1ccc(CS(=O)(=O)c2cccc(C(F)(F)F)c2)o1	?	-11%	-9%	-13%	-23
COc1cccc(Cn2c(=O)c(-c3cn(C)c4ccccc34)nc3cnc(OC)nc32)c1	-1%	nt	-7%	nt	nt
Cn1c(-c2cccc([N+](=O)[O-])c2)cnc1NCc1cccc([N+](=O)[O-])c1	nt	nt	4.7µM*	nt	nt
CC1=C(C(=O)Nc2cc(C)ccc2C)C(c2cccs2)NC(=S)N1 (configuration not stated)	9%[0.0737 µM]	-1%	5.6µM*	3%	89
COc1ccc(-n2nnnc2SCC(=O)c2cccc(OC)c2)cc1	?	-7%	3%	-7%	5
COc1ccc(C(=O)[C@H](Br)[C@H](Br)C(=O)O)cc1	nt	-13%	0.28µM*	-3%[11.4 µM]	nt
CC(=O)N1CCC2(CC1)CCN(c1cccc(-c3ccccc3)c1)CC2	nt	-17%	-11%	-12%	nt
O=C1CCCN1CCCNS(=O)(=O)c1ccc(Br)cc1	-4%[46 µM]	nt	-6%	nt	nt
Oc1ccc(/C=N/Nc2nc(N3CCCC3)nc(N3CCCC3)n2)cc1O	?	nt	13µM*	nt	nt
Cc1ccc(Cl)cc1N1CCN(C(=O)Cn2c(-c3cccs3)cc3cc(F)ccc32)CC1	-6%[46 µM]	nt	nt	nt	nt
CN1CCN(C(=S)Nc2cc([N+](=O)[O-])ccc2Cl)CC1	-14%	-11%	20µM*	-4%	-24
Nc1ccccc1[N+](=O)[O-]	nt	-6%	11%	-3%	nt
C=C1CC[C@H](O)C/C1=C/C=C1\CCC[C@]2(C)[C@@H]([C@H](C)CCCC(C)(C)O)CC[C@@H]12	nt	-4%	8%	1%	nt
COc1ccc(Cl)cc1NC(=O)c1c(NCc2cccs2)sc2c1CCCC2	14%[46 µM]	nt	nt	nt	nt
CCCNS(=O)(=O)c1ccc(OCC(=O)Nc2ccccc2F)cc1	1%	0%	10%	4%	-112*
Cc1ccc(OCC(=O)NNC(=O)C(C)Sc2ncnc3sc(C)c(C)c23)cc1 (configuration not stated)	-10%	32µM*	?	-2%	?
CNC(=O)c1[nH]cnc1C(=O)Nc1cccc(OC)c1	-6%	-13%	28µM*	0%	?
Cc1ccc(N2C(=O)[C@@H]3[C@H](C2=O)C2c4ccccc4C=CN2[C@@H]3C(=O)c2ccco2)cc1 (some centres not stated)	12%	32µM*	4.5µM*	-10%	-7
CC(C)c1ccc(CNC(=O)c2ccc(N3CCCC3)c(NC(=O)NCc3ccc(F)cc3)c2)cc1	-4%[46 µM]	nt	nt	nt	nt
CCOC(=O)c1nn(-c2ccc(Cl)cc2)c2nnc(Cc3ccc(C)cc3)c(=O)n12	10%	-3%	?	2%	-109*
CCOC(=O)c1c(C)[nH]c(C(=O)CSc2nnc(-c3cccs3)n2Cc2ccccc2)c1C	15%	-19%	-1%	1%	-20
Cc1ccc(C)c(Cn2c(SCC(=O)N(C)Cc3ccccc3)nc3ccccc32)c1	-7%[46 µM]	nt	nt	nt	nt
O=c1cnc2cnc(N3CCOCC3)nc2n1CCc1ccccc1	-5%	nt	3%	nt	nt
CCCn1c(SCC(=O)Nc2nnc(C(C)C)s2)nc2c1c(=O)n(C)c(=O)n2C	-5%	nt	-3%	1%	-7
SMILES	Lamin A splicing	HPGD block	ALDH1A1 inh	ALOX12 inhib	PNC assembly inh
COc1ccc(C(=O)NC(=S)N2CC(C)OC(C)C2)cc1 (configuration not stated)	1%	-6%	9%	-1%	0
CC1CN=C(N(C(=O)Nc2ccccc2)c2ccc(S(=O)(=O)N3CCOCC3)cc2)S1 (configuration not stated)	?	20µM*	11%	4%	27
CCc1ccc2nc(N3C(=O)C(O)=C(C(=O)c4ccco4)C3c3cccs3)sc2c1 (configuration not stated)	?	20µM*	-3%	6%	-100*
N#C/C(=C\c1c[nH]c2ccccc12)c1nnc2n1CCCCC2	?	13µM*	-14%	-3%	2
CCOC(=O)c1c(C)[nH]c(C)c1S(=O)(=O)N1CCN(c2ccccc2OC)CC1	13%[46 µM]	nt	nt	nt	nt
Cc1cc(C)c(S(=O)(=O)Nc2ccc(O)cc2)cc1C	12%	-4%	14µM*	-12%	13
COc1ccc(C2C3=C(CC(C)(C)CC3=O)OC(N)=C2[N+](=O)[O-])cc1 (configuration not stated)	-4%	-12%	19µM*	1%	37
N#CCSc1nnc(COc2cccc3ccccc23)n1-c1cccc(Cl)c1	?	-5%	-7%	-9%	-80*
Cc1cc(C(c2ccc(C)o2)c2ccc(C)o2)c(O)c([N+](=O)[O-])c1	-9%	-16%	?	-20%	23
CC1CCCN(c2nc3c(c(=O)[nH]c(=O)n3C)n2CCSc2nc3ccccc3o2)C1 (configuration not stated)	?	-10%	5%	4%	-20
CCOC(=O)c1ccccc1-c1cn2cc(Cl)ccc2n1	-1%[46 µM]	nt	10%	nt	nt
Cc1ccc(-c2nc3cnccn3c2Nc2ccc3c(c2)OCCO3)o1	-2%	-23%	13µM*	-4%	?
Oc1ccc2c(c1)C1CCCC1(N1CCOCC1)O2 (configuration not stated)	25%	?	18µM*	-16%	-5
O=C(NCc1cccs1)C1CC1	nt	nt	-4%	nt	nt
Cc1c(O)ccc2c1OCO2	nt	nt	-2%[13.5 µM]	nt	nt
CC(C)(C)NCCOCCOc1ccccc1-c1ccccc1	-5%	3%	25µM*	0%	-106*
O=C(COC(=O)c1cc(-c2ccccc2)nc2ccccc12)Nc1ccc2c(c1)OCO2	-10%	-7%	10%	3%	14
Cc1nn(-c2ccccc2)c2c1C(=O)N(c1ccccc1)C(=O)C(C)(C)C2	11%	-21%	13µM*	1%	29
S=c1[nH]nc(-c2ccccn2)n1/N=C/c1ccc(Cl)c(Cl)c1	nt	nt	-4%	nt	nt
CCS(=O)(=O)c1ccc2c(c1)N(S(C)(=O)=O)CC(C(=O)NN)O2 (configuration not stated)	nt	nt	0.56µM*	nt	nt
Cc1cc(NCCO)nc(-n2nc(C)cc2C)n1	-2%	nt	?	-4%	-7
N#Cc1c(NC(=O)CSc2nc(N)cc(=O)[nH]2)sc2c1CCCCCC2	?	-6%	2%	-2%	-27
CC(=O)N[C@@H](CSC/C=C(\C)CC/C=C(\C)CCC=C(C)C)C(=O)O	nt	-7%	6%	-1%	nt
O=C(O)CCC(=O)C(=O)O	-24%	-16%	5%[13.5 µM]	1%	nt
CCCCOc1ccc(C(=O)NCc2nnnn2-c2ccc(C)c(C)c2)cc1	-6%[46 µM]	nt	nt	nt	nt
CC(=O)Nc1nc2c(c3c1c(=O)oc1ccccc13)CC(C)CC2 (configuration not stated)	-5%	?	?	-1%	-100*
CC(=O)N1CCc2cc(C(=O)CN3CCCCC3)ccc21	0%	16µM*	22µM*	-3%	11
CN(C)CCCN1C(=O)C(=O)/C(=C(/O)c2ccc(S(=O)(=O)N(C)C)cc2)C1c1ccncc1 (configuration not stated)	nt	-9%	25µM*	0%	nt
